Shiga inhibitor: Shiga toxin inhibition. Vero cells, Shiga toxin protein synthesis inhibition reporter. inhibition, % at 38.7 µM. hit rate 9.2% among 290,000; in the data active = inhibition mostly above about 28%, no sharp cut-off; inactive = mostly below about 43%; also: 0% is about no effect
Pf growth 48h: P. falciparum growth inhibition at 48 hours (one generation) | Potency, µM (doses to about 28.7 µM), for inactives: at the highest dose activity change, negative = inhibition, actives largely listed as inhibitors | P. falciparum luciferase growth in erythrocytes, 48 h | hit rate 5.9% among 310,000; also: potency is read from the fitted curve at half-maximal effect; % is scaled to controls: 0 for no effect and ±100 for the full control effect
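A one-generation exposure of luciferase-tagged malaria parasites in RPMI 1640/Albumax erythrocyte culture, 37 C and 5% CO2. Inhibition is inferred from decreased luminescence after adding detection reagent.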
Cycloheximide cs: counter-screen hit for Shiga toxin inhibitors, cycloheximide | cell reporter, cycloheximide protein synthesis inhibition counterscreen | max response, % | hit rate 12% among 300,000 | AID 2314; in the data active = max response mostly above about 13%, no sharp cut-off; inactive = mostly below about 14%; also: read at 38.3 µM for the half of the compounds with a filed dose; 0% is about no effect
Pf growth 96h: P. falciparum growth inhibition at 96 hour, primary screen for plastid delayed-death inhibitors | Potency, µM (highest dose often 28.7 µM), for inactives: top-dose activity change, negative = inhibition, hits mostly inhibitors | hit rate 6.9% among 320,000 | P. falciparum luciferase reporter growth, 96 h; also: potency is read from the fitted curve at half-maximal effect; % is scaled to controls: 0 for no effect and ±100 for the full control effect
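Delayed-death screen, second-generation endpoint: infected erythrocytes, 2% hematocrit, 0.05% parasitemia final; 96 hours at 37 C, 5% CO2; luciferase detection reagent; luminescence decrease equals reduced growth.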
NS1 function inh: influenza NS1 inhibition | Potency, µM (titrated, usually from 46.1 µM), without a hit: at the highest dose activity, positive = more growth | hit rate 0.4% among 270,000; calls by dose curve; also: potency is read from the fitted curve at half-maximal effect; actives are rising curves; nearly all actives have a fitted effect of over 50% in size
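A cell-based growth assay was used: compounds that relieve NS1-induced slow growth of budding yeast raise OD600. Assay medium was yeast nitrogen base with ammonium sulphate and -URA supplement, pH 6.0, with 2% galactose.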
An asterisk follows results filed as active; i = inactive; ? = inconclusive; nt = no result given; [ ] = remark or other dose. In the library only some 21% were active in any assay of this set; here they are far more common. Unless noted, calls follow the shape of the dose curve; as a rule, active = well fitted inhibition curve with a large enough effect; inconclusive = small, poorly fitted or top-dose-only effect, or another doubt; inactive = no such curve, though single readings can be large or run the other way.

SMILES	Shiga inhibitor	Pf growth 48h	Cycloheximide cs	Pf growth 96h	NS1 function inh
C=CCn1c(COc2ccc(OC)cc2)nc2ccccc21	33.5	51.0%	44.2*	65.0%	-34.1%
COc1cc(/C=N/n2c(=S)[nH]nc(C)c2=O)cc([N+](=O)[O-])c1O	10.6	64.0%	-7.4	14.7µM*	10.7%
COc1cccc(NC(=O)CN2CCC(C)CC2)c1	35.4*	nt	29.8*	136.3%	2.4%
COc1nnc(-c2ccccc2)s1	41.2*	16.8%	15.4	13.2%	7.7%
COc1ccc(-c2c[n+]3c(n2-c2ccccc2)SCC3)cc1OC	-5.9	1.31µM*	-2.8	?	nt
Cn1c(=O)c2c(nc(N/N=C/c3cccs3)n2Cc2ccccc2)n(C)c1=O	-5.4	?	2.3	10.4µM*	-18.7%
CSc1cccc(NC(=S)N2CCC(c3ccccc3)C2)c1 (configuration not stated)	50.2*	-3.0%[0.00184 µM]	19.6*	5.6%	-4.8%
CCCN1CC(=O)N2C(c3ccccc3)c3[nH]c4ccccc4c3C[C@H]2C1=O (some centres not stated)	-9.2	2.33µM*	1.7	?	3.9%
CCN(C(=O)C(C)Cl)c1ccccc1 (configuration not stated)	1.5	13.1%	13.3	8.2%	nt
COc1ccc(C2C(=O)N(CCc3ccccc3)CC(=O)N2C2CCCCC2)cc1 (configuration not stated)	-3.1	nt	16.3	5.22µM*	-7.1%
CCc1cc(=O)[nH]c(SCc2ccc(C)cc2)n1	-11.7	6.6%	8.1	-6.0%	nt
CCC(C)CCCCC(=O)N[C@@H](CCN)C(=O)N[C@H](C(=O)N[C@@H](CCN)C(=O)N[C@H]1CCNC(=O)C([C@@H](C)O)NC(=O)[C@@H](CCN)NC(=O)[C@H](CCN)NC(=O)[C@H](CC(C)C)NC(=O)[C@@H](CC(C)C)NC(=O)[C@H](CCN)NC1=O)[C@@H](C)O (some centres not stated)	-12.3	nt	6.1	nt	nt
CC(=O)c1ccc(-n2c(-c3cc(-c4ccsc4)n[nH]3)n[nH]c2=S)cc1	-7.8	-12.4%	-0.7	11.9%	nt
Cc1ccc(NC(=O)c2cc(S(=O)(=O)N(C)C)ccc2N2CCCC2)cc1S(=O)(=O)N(C)C	nt	?	nt	10.4µM*	nt
CC(=O)NC1=NN(C(C)=O)C(C)(c2ccc3ccccc3c2)S1 (configuration not stated)	-5.8	2.94µM*	-3.3	68.8%	8.7%
CC1(C)CC(N2CCN(CCO)CC2)=CC(=S)N1	-2.2	0.0%	-4.9	-7.6%	-3.5%
Cc1[nH]c2ccccc2c1C(=O)CSc1ccccn1	44.7	14.3%	40.4*	?	-4.6%
C[C@@H](C(=O)Nc1ccc2ccccc2c1)[C@H]1C[C@]1(C)[C@H](NS(=O)(=O)c1ccc(-c2ccccc2)cc1)c1ccccc1	7.0	11.7µM*	7.6	8.28µM*	?
C/C(=N\NC(=O)C1CC1)c1ccc2c(c1)OCCO2	44.4	32.1%	28.4*	5.0%	-0.8%
O=C(NCc1ccncc1)C(=O)Nc1nccs1	15.6	13.4%	0.7	18.0%	-0.7%
Cc1sc(NC(=O)/C=C/C(=O)O)c(C(N)=O)c1-c1ccc(C(C)(C)C)cc1	11.0	8.28µM*	1.0	167.0%	-47.4%
CC(=O)Nc1ccc(SCc2ncc(-c3ccccc3)o2)cc1	89.6*	164.9%	43.9*	285.1%	-19.9%
O=C1c2ccccc2C(=O)c2[nH]cnc21	-15.0	?	-3.7	?	1.9%
O=C(COc1ccccc1)Nc1ccc(Cl)cc1Cl	92.6*	117.7%	52.8*	136.7%	-6.6%
COC(=O)c1cc2sccc2n1Cc1nc(-c2cccc(Cl)c2)oc1C	-11.7	nt	-4.2	9.28µM*	-5.1%
SMILES	Shiga inhibitor	Pf growth 48h	Cycloheximide cs	Pf growth 96h	NS1 function inh
CCC1(C)N([O-])C(C)=C(c2ccccc2)[N+]1=O (configuration not stated)	7.8	nt	2.4	0.0928µM*	-1.7%
COc1ccc2nc(NNC(=O)c3cc(=O)c4ccccc4o3)sc2c1	65.7*	?	43.2*	?	4.5%
CC1CCN(C(=S)Nc2ccc(F)cc2)CC1	16.8	4.2%	-2.3	0.0%	6.9%
Cc1ccccc1Cn1c(C(C)O)nc2ccccc21 (configuration not stated)	-12.5	?	-2.1	108.6%	-2.8%
CCNC(=O)Nc1nc2ccccc2s1	59.9*	183.9%	43.7*	296.3%	nt
O=C(O)c1cccc(NC(=S)N/N=C/c2cccnc2)c1	54.2	i	17.3*	?	10.3%
O=C(C1CC(=O)N(C2CCCCC2)C1)N1CCC2(CC1)OCCO2 (configuration not stated)	31.6	20.2%	13.4*	-8.8%	-3.5%
O=C(CN1C(=O)NC2(CCCCC2)C1=O)Nc1ccc2c(c1)OCCCO2	nt	423.1%	nt	480.3%	nt
COc1ccc(CN(Cc2nc3ccccc3c(=O)[nH]2)C(=O)c2ccco2)cc1	26.8	-26.9%	4.7	-23.8%	-18.9%
CC(C)(C)c1ccc(-c2noc(-c3ccno3)n2)cc1	82.2*	438.7%	51.5*	304.5%	-9.2%
Clc1ccc(-c2nnc3n2CCCCC3)cc1	0.4	nt	-1.0	22.3%	-10.2%
O=C(N/N=C/c1ccc(O)cc1)NC12CC3CC(CC(C3)C1)C2	-3.3	-16.2%	9.6	-18.9%	-10.5%
O=C(OCc1ccccc1F)c1cc([N+](=O)[O-])ccc1N1CCOCC1	nt	-16.6%	nt	?	nt
CC(CNC(=O)C(C)(C)C)NC(=O)C(C)(C)C (configuration not stated)	-2.4	-2.4%	-4.1	36.7%	9.6%
CS(=O)(=O)N1CCC(C(=O)NCc2ccc(F)cc2)CC1	-11.9	10.7%	12.2	?	nt
O=C(Nc1nnc(C2CC2)s1)c1cc2c(s1)CCCCCC2	-3.5	24.4%	9.1	76.3%	-1.8%
CC1(C)OC(=O)C(=NNc2ccc(Br)cc2)C(=O)O1	115.2*	-2.1%	31.2*	-3.0%	-7.4%
CCOC(=O)N1CCN(C(=O)c2cc3c(s2)-c2ccccc2OC3)CC1	14.0	0.3%	8.3	8.28µM*	-20.7%
CN1CCCN(C(=O)c2ccc(Cl)s2)CC1	6.0	18.9%	0.9	?	7.9%
CC/C(Cc1ccccc1)=N\NC(=O)c1cc([N+](=O)[O-])cc([N+](=O)[O-])c1	-3.7	-3.1%	1.8	141.8%	4.5%
COc1ccc(CNC(=O)[C@H](Cc2c[nH]c3ccccc23)NC(=O)[C@@H]2Cc3ccccc3CN2)cc1	-2.9	?	-4.3	?	4.3%
Cc1cc(C)cc(C(=O)NC(=S)Nc2ccc3c(c2)OCCO3)c1	73.7*	145.4%	31.5*	0.928µM*	0.1%
NNC(=O)c1cc2ccccc2[nH]1	10.7	?	4.6	?	nt
COc1ccc(OC)c(C(C)NC(=O)C23CC4CC(CC(C4)C2)C3)c1 (configuration not stated)	nt	-4.6%	-5.1	-21.1%	-18.4%
